Assay results: PubChem BioAssay (Tox21)
Records with an inconclusive call do not appear. Calls of active or inactive are those of the source. Unless noted, calls come from the whole dose curve; as a rule, active = well fitted curve in the direction sought with a large enough effect in the repeat runs; inconclusive = weak or mixed curves; inactive = no such curve, though single readings can be large; an effect the other way counts as inactive or inconclusive.

How the values were obtained:
[1] = qHTS assay for small molecule agonists of the p53 signaling pathway (AID 651631; calls by dose curve; note: nearly all actives have a fitted effect of over 15% in size)
Summary of the method: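 Stably transfected HCT-116 cells (beta-lactamase behind p53 response elements) get compounds after a 5 h settling period; 16 h later at 37 °C, FRET substrate is loaded and fluorescence read after 2 h.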

[2] = qHTS assay for small molecules that induce genotoxicity in human embryonic kidney cells expressing luciferase-tagged ATAD5 (AID 651632); note: nearly all actives have a fitted effect of over 15% in size
Summary of the method: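 Cells were seeded at 2,000 per well, dosed with compound, and incubated 16 hr at 37C in 5% CO2. Luciferase activity was then quantified after a 30 min room-temperature incubation with Amplite.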

[3] = qHTS assay for small molecule agonists of the p53 signaling pathway - cell viability (AID 651633; calls by dose curve;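 note: p53RE-bla HCT reporter cells with a stable beta-lactamase p53 reporter; series mostly up to about 83 µM; nearly all actives have a fitted effect of over 30% in size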)
Summary of the method: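 Viability counter-read: CellTiter-Glo luminescence (30 min, room temperature) in the same p53RE-bla plates. These plates had been exposed to compounds for 16 h at 37 C.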

[4] = qHTS assay for small molecules that induce genotoxicity in human embryonic kidney cells expressing luciferase-tagged ATAD5 - cell viability (AID 651634; calls by dose curve; note: nearly all actives have a fitted effect of over 25% in size)
Summary of the method: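 Cells (HEK293T, luciferase-tagged ATAD5) are seeded at 2,000 per well, dosed with compound or DMSO vehicle, and incubated 15.5 hr at 37C and 5% CO2. CellTiter-Fluor is added for 30 min before fluorescence is measured.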

[5] = qHTS assay for small molecule disruptors of the mitochondrial membrane potential - cell viability (AID 720634; calls by dose curve;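 note: human HepG2 liver cancer cells; series mostly up to about 83 µM; nearly all actives have a fitted effect of over 20% in size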)
Summary of the method: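 Cytotoxicity was measured by ATP quantitation in HepG2 wells that had first been treated with compound for 1 hr and stained with m-MPI dye; CellTiter-Glo incubation was 30 min at room temperature.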

[6] = qHTS assay for small molecule disruptors of the mitochondrial membrane potential (AID 720635)
Summary of the method: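 Mitochondrial membrane potential tracked with Mito-MPS dye, red aggregates (ex 540/em 590 nm) against green monomers (ex 490/em 535 nm). Compound treatment 1 hr at 37C, dye 30 min in HepG2.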

[7] = qHTS assay to test for compound auto fluorescence at 590 nm (red) in HepG2 cells (AID 720674)
Summary of the method: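 Red autofluorescence (Ex/Em 540/590 nm, Rose Bengal sodium equivalents) was measured in HepG2 cells, 2,000 per well in MEM plus 10% FBS, plated overnight at 37 C. Readings were taken 1 hr after adding 23 nL compound or DMSO, at 37 C and 5% CO2.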

[8] = qHTS assay to test for compound auto fluorescence at 535 nm (green) in HepG2 cells (AID 720675)
[9] = qHTS assay to test for compound auto fluorescence at 460 nm (blue) in HEK293 cells (AID 720678)
Summary of the method: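 Auto fluorescence in the blue band was quantified as triamterene equivalency. HEK293 cells were seeded at 2,000/well, dosed after a 4-5 hr attachment, and kept overnight at 37C before the 405/460 nm reading.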

[10] = qHTS assay to test for compound auto fluorescence at 590 nm (red) in HEK293 cells (AID 720679)
Summary of the method: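 Autofluorescence equivalency to Rose Bengal sodium, 540/590nm, in HEK293 cells exposed overnight to 23 nL compound per well.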

Measured: Potency

CC(C)(C)c1n[nH]c(=S)n(N)c1=O
inactive: all assays above

CC(=C(CCOC(=O)C(C)C)SSC(CCOC(=O)C(C)C)=C(C)N(C=O)Cc1cnc(C)nc1N)N(C=O)Cc1cnc(C)nc1N
inactive: all assays above

CC(=O)OC(C)OC(=O)C(C)c1ccc(-c2ccccc2)c(F)c1 (stereo not given)
inactive: all assays above

CC(=O)/C=C/C1C(C)=CCC(C)C1(C)C (stereo not given)
not listed: [9]
inactive: all other assays above

Cc1ccc2c(c1)OCC(=O)CO2
not listed: [9]
inactive: all other assays above

C=COCCOCCOCCOC=C
inactive: all assays above

CC(C)CC(=O)O
inactive: all assays above

O=C(CCNNC(=O)c1ccncc1)NCc1ccccc1
inactive: all assays above

CC(C(=O)O)c1ccc2c(c1)CC(=O)c1ccccc1S2 (stereo not given)
inactive: all assays above

CC(C)CCCC(C)(C)O
not listed: [9]
inactive: all other assays above

NCCS
inactive: all assays above

N#Cc1ccc(C(=O)O)cc1
inactive: all assays above

c1ccc2nccnc2c1
inactive: all assays above

CC(C)=O
inactive: all assays above

CC(=O)NCCCCCC(=O)O
inactive: all assays above

CCOC(=O)c1ncn2c1CN(C)C(=O)c1cc(F)ccc1-2
inactive: all assays above

COC(=O)c1ccccc1C(=O)c1ccc(OCCN2CCCCC2)cc1
not listed: [9]
inactive: all other assays above

CC(C)NCC(O)COc1ccc(COCCOC(C)C)cc1 (stereo not given)
inactive: all assays above

CC(=O)c1sc(C)nc1C
not listed: [9]
inactive: all other assays above

O=C(O)Cc1cn(-c2ccccc2)nc1-c1ccc(Cl)cc1
inactive: all assays above

CCCN1C[C@H](CSC)C[C@@H]2c3cccc4[nH]cc(c34)C[C@H]21
inactive: all assays above

CCCC/C=C\CCCCCCCCCC=O
inactive: all assays above

CCCCOC(=O)c1ccccc1
inactive: all assays above
